Hits are enriched below; roughly 11% of the tested compounds scored in any of these assays.
FLuc inh: Photinus pyralis luciferase inhibition. P08659. purified P. pyralis luciferase, luminescence, biochemical. Potency, µM (doses to about 115 µM), usual class: inhibitors. 76,000 tested, 2.5% active; note: nearly all actives have a fitted effect of over 65% in size
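FLuc 10nM, D-luciferin 10uM, ATP 10uM, Mg acetate 10mM, Tris acetate pH 7.5, Tween/BSA; cpd qHTS; enzyme added last; CCD luminescence.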
HEK293 tox: cytotoxic compounds in HEK 293 cells; HEK 293 viability, ATP luminescence (CellTiter-Glo), 48-72 h; Potency, µM (doses to about 115 µM), for the others: at the top dose activity change, negative = cytotoxicity, usual class: inhibitors; 94,000 tested, 6.6% active; note: nearly all actives have a fitted effect of over 60% in size
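Viability of HEK 293 cells, plated at 250 cells/well, was judged by cellular ATP after compound treatment for 48 or 72 hr. Luminescence was imaged 10 min after CellTiter-Glo addition at room temperature.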
3T3 cytotox: cytotoxic compounds in NIH 3T3 cells | NIH 3T3 viability, CellTiter-Glo ATP luminescence, 48-72 h | 94,000 tested, 4.3% active | Potency, µM (doses to about 96.7 µM), inactives show at the top dose activity change, negative = cytotoxicity, most hits filed as inhibitors; note: nearly all actives have a fitted effect of over 55% in size
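NIH 3T3 cells at 400 cells/well received 23 nL of compound by pintool and were incubated 48 or 72 h at 37 °C. Viability was read as ATP-coupled CellTiter-Glo luminescence.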
hNpr1 antagonist: human Npr1 receptor antagonism. P16066. HEK293 hNpr1 GloSensor cGMP, ANP-stimulated luminescence. Potency, µM (series often up to 46.3 µM), for inactives: at the highest dose activity change, negative = inhibition, actives largely listed as inhibitors. 76,000 tested, 1.6% active; calls by dose curve; note: nearly all actives have a fitted effect of over 60% in size
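HEK293 cells stably expressing human Npr1 and cGMP GloSensor pGS-40F, loaded 2 h with 2% GloSensor reagent, given compound 30 min at room temperature. Luminescence read before and 20 min after 0.1 nM hNppA.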
Numbers without * were called inactive; i = inactive; ? = inconclusive; nt = not tested or not shown; ! = not confirmed by another sample; [ ] = remark or other dose. Unless noted, calls come from the whole dose curve; as a rule, active = well fitted curve in the direction sought with a large enough effect; inconclusive = small, poorly fitted or top-dose-only effect, or another doubt; inactive = no such curve, though single readings can be large; an effect the other way counts as inactive or inconclusive. % is set by controls: 0 for no effect and ±100 for the full control effect; potency is the fitted concentration of half-maximal effect.

SMILES	FLuc inh	HEK293 tox	3T3 cytotox	hNpr1 antagonist
COCC1CN(C2CCC2)CC12CCN(C(=O)c1ccccc1Cl)CC2 (stereo not given)	i	79.4µM*	?	-1.6%
CC1=C[C@@H](CNC(=O)CN(C)C)[C@H](C(C)C)C[C@H]1Cc1nc2ccccc2[nH]1	i	?	100µM*	2.2%[70.6 µM]
COCc1nc(N2CCC(c3cc(=O)[nH]c(C)n3)CC2)c2cnn(C)c2n1	i	-5.0%	-17.8%	-0.4%
Cc1nc(CN(C)Cc2nc(-c3cccc(Cl)c3)oc2C)no1	i	-30.3%	?	-8.2%
C=CCO[C@@H]1CCN2C(=O)c3cc(-c4ccc(F)cc4F)ccc3NC(=O)[C@H]12	i	112µM*	-13.4%[174 µM]	-1.2%[70.6 µM]
COc1ccc(-c2ccc3ncc(Nc4cccc(N[S+](C)(=O)[O-])c4)n3n2)cc1OC	39.8µM*	?	?	-1.9%
COc1ccc(CN2C[C@H](O)C[C@H]2c2nc(-c3ccc(C)c(F)c3)no2)cc1	35.5µM*	?	?	7.3%[70.6 µM]
COc1ccc(NC(=O)Cn2c(-c3ccc(Cl)cc3)nc(C)cc2=O)cc1OC	i	?	-12.0%	0.4%
CN(C)Cc1ccc2c(c1)c(OC(C)(C)C(=O)NCCN1CCOCC1)nn2Cc1ccccc1	i	?	-27.7%	-1.5%
COCC(=O)Nc1ccc2c(c1)CN(Cc1cccc(OC)c1OC)CCO2	nt	-22.9%	-36.2%	nt
O=C(c1ccccc1F)N1CCC(Oc2ncccc2C(=O)N2CCCCC2)C1 (stereo not given)	i	4.6%	i	1.9%
O=C(NC1CCN(Cc2cccc(-c3cccs3)c2)CC1)c1ccc(Cl)cc1	nt	?	-21.0%	nt
Cn1ncc2c(N3CCN(S(N)(=O)=O)CC3)nc(C3CCCC3)nc21	i	-25.4%	39.8µM*	-1.6%
COCCC(=O)N1CCc2c(n(Cc3ccc(OC)cc3)n(Cc3ccccc3)c2=O)C1	i	i	?	4.3%[70.6 µM]
O=C1Nc2ccc(-c3cccc(C(F)(F)F)c3)cc2C(=O)N2CCN(C(=O)c3ccco3)C[C@@H]12	i	39.8µM*	?	-18.7%
FC(F)(F)c1ccc(O[C@H]2COCCN(CC3CCCC3)C2)cc1	i	112µM*	89.1µM*	-2.5%[70.6 µM]
O=C(c1ccc(F)cc1)N1CCC2(CN[S+](=O)([O-])c3cccnc3O2)C1 (stereo not given)	nt	i	2.2%	nt
Cc1ccc(-c2cn3c(n2)CO[C@@H](CNC(=O)CCC(=O)O)C3)cc1	?	i	i	-2.8%[70.6 µM]
COc1cccc(CNC(=O)C2CCc3nnc(C4CC4)n32)c1 (stereo not given)	nt	-22.7%[172 µM]	-13.5%[138 µM]	nt
CC(=O)N1CCC(Cc2noc(-c3ccc(F)cc3)n2)C1 (stereo not given)	i	-2.5%	-5.5%	-0.4%
CSc1ccc(NC(=O)c2cc3c(s2)CN(C2CC2)C3)cc1	?	?	?	11.2µM*
CCc1nc2c(c(-c3ccc(OC)cc3)n1)CCN(Cc1cc(C)on1)CC2	nt	3.9%	20µM*	nt
CCc1nc2c(c(-c3ccc(Cl)cc3)n1)CN(Cc1ccc(F)cc1)CC2	i	44.7µM*	22.4µM*	1.2%
CCCCn1c(=O)c(C(=O)NCC2CCCCC2)nc2cccnc21	nt	35.5µM*	?	nt
Cc1ccc([S+](=O)([O-])N2CCCC(C(=O)N3CCC(N4CCOC4=O)CC3)C2)cc1 (stereo not given)	nt	?	-25.0%	nt
SMILES	FLuc inh	HEK293 tox	3T3 cytotox	hNpr1 antagonist
COc1ccccc1-c1ccc(CN2CCC(NC(=O)Cc3ccc(F)cc3)C2)cc1 (stereo not given)	nt	39.8µM*	39.8µM*	nt
CC(=O)Nc1ccc(CN2CCC3(CC2)CC(c2cccnc2)=NO3)cc1	i	-20.1%	5.0%	-13.5%
Cc1ccc(-c2cn3c(n2)CO[C@@H](CNCc2ccc(-c4ccccn4)cc2)C3)cc1	35.5µM*	35.5µM*	39.8µM*	?
CC(C)N1C[C@@H](COc2ccc(-c3ccccc3)cc2)[C@H](c2ccccc2)S1(=O)=O	nt	?	-11.9%	nt
COc1cccc(-c2cn3cc(C(=O)N4CCOCC4)nc3s2)c1	nt	-13.9%	-26.8%	nt
Cc1csc(NC(=O)c2nc3c(o2)CCN(Cc2cc(F)ccc2F)CC3)n1	28.2µM*	?	?	-12.9%[70.6 µM]
O=C1COc2ccc(-c3ccccc3)nc2CN1Cc1ccccc1F	i	?	?	-11.2%[70.6 µM]
O=C(Cc1cccc(O)c1)N1CC(CNc2ccccc2)C2(C1)CN(c1ccccc1)C2 (stereo not given)	i	31.6µM*	22.4µM*	-17.5%[70.6 µM]
COc1ccc(-n2nc(C)c([C@@H]3C=C[C@@H](NC(=S)NCC(C)C)C3)c2C)cc1	15.8µM*	28.2µM*	?	28.2µM*
COc1cccc(Cl)c1-c1nccc2c(=O)cc(N(C)C)oc12	i	?	50.1µM*	-3.2%[70.6 µM]
COc1cc(C(=O)N2CCN(c3cc(-c4ccc(Cl)cc4)[nH]n3)CC2)cc(OC)c1OC	i	?	25.1µM*	?
Cc1ccc(CN2C(=O)NC3(CCN(C(=O)c4ccccn4)CC3)C2=O)cc1	i	6.0%	0.0%	3.0%
CNC(=O)c1cc(C)nc2onc(C3CCN(C(=O)c4ccc(F)cc4)C3)c12 (stereo not given)	nt	-3.0%	-19.8%	nt
O=C(NCc1cc(F)cc(F)c1)c1ccc(N2CC3CC(C2)[C@H]2CCCC(=O)N2C3)nc1 (stereo not given in full)	i	-8.6%	-25.4%	0.9%
Cc1ccc(-c2cn3c(n2)CO[C@@H](CNC2CCCC2)C3)cc1	63.1µM*	100µM*	100µM*	3.3%[70.6 µM]
O=c1[nH]c(C2CCCN(Cc3ccc(-c4ccccc4)cc3)C2)nc2ccc(F)cc12 (stereo not given)	i	31.6µM*!	?	?
O=C(c1ccccc1Cl)N1CCCC(C(=O)N2CCC(c3nc4ncccc4[nH]3)CC2)C1 (stereo not given)	nt	3.3%	-10.0%	nt
O=C(Nc1ccc2c(c1)CN(Cc1ccccc1F)C(=O)CO2)c1ccc(Cl)cc1	?	39.8µM*	?	-26.1%
O=C(c1cncc(Br)c1)N1CCC(CCOc2ccccc2F)C1 (stereo not given)	i	39.8µM*	?	-15.3%

Screening data from PubChem.
